In PubChem BioAssay (Tox21) one finds Potency data, which are given here for 37 molecules.

Values joined by “and” are separate entries in the source; they are usually repeats but may differ in a detail not shown here. Equal values may be shown once. Active and inactive are the calls of the source. A call without a number means that no potency is given here. Unless noted, the call rests on the fitted dose curve.
Potency means the concentration at half of the fitted maximal effect.

Estrogen receptor (Homo sapiens), sequence (P03372 whole entry, looked up): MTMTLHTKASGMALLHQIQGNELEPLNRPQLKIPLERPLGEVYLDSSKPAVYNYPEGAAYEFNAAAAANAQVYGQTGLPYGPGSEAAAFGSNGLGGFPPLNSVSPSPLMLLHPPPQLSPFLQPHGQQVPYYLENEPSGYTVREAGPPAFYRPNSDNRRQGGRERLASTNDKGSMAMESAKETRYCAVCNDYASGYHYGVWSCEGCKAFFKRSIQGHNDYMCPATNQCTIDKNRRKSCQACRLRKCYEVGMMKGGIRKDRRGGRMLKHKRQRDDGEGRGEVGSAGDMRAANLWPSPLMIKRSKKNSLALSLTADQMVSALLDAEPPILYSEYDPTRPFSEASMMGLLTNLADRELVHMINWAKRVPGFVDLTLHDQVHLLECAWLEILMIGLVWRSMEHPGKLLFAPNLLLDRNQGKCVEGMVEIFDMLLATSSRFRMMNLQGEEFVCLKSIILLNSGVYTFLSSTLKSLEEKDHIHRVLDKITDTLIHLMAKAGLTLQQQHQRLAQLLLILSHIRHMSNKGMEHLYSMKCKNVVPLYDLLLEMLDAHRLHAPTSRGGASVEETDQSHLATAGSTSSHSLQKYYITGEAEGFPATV

Test system in one experiment: not listed separately
Description: qHTS assay to identify small molecule antagonists of the thyroid receptor (TR) signaling pathway (AID 743065; active means well fitted inhibition curve with a large enough effect in the repeat runs; inconclusive means weak or mixed curves; inactive means no such curve, though single readings can be large or run the other way; further: nearly all actives have a fitted effect of over 55% in size). The note with it: GH3.TRE-Luc, T3-stimulated luciferase inhibition, 23.5 h; series mostly up to 70.3 µM. The method in brief: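 GH3.TRE-Luc rat pituitary cells carrying two TR response elements driving luciferase were plated for 4 h, given compound plus 1 nM T3 (final), and incubated 23.5 h at 37 C. ONE-Glo luminescence measured reporter inhibition; CellTiter-Fluor fluorescence tracked cytotoxicity.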
Consider `CC(C)=CCC/C(C)=C/CC/C(C)=C/CO`, for which the Potency was 61.1 µM (active).

As to `Cc1cccc(C)c1NC(=O)CN(CC(=O)O)CC(=O)O`, the Potency entry was “inactive”. In the case of `O=[N+]([O-])c1cccc(S(=O)(=O)O)c1`, the Potency result was “inactive”. On to `CCCCCCCC/C=C\CCCCCCCC(=O)OCC`, for which the Potency result was “inactive”. Take `C=CC(=O)OCCOCCOC(=O)C=C`: the Potency is 68.9 µM (active). For `CC(C)C[C@H]1C(=O)N2CCC[C@H]2[C@]2(O)O[C@](NC(=O)[C@@H]3C=C4c5cccc6[nH]c(Br)c(c56)C[C@H]4N(C)C3)(C(C)C)C(=O)N12`, the Potency is 13.3 µM (active) and 16.4 µM (active). Take `C1CCCNCCC1`: the Potency entry is “inactive”. Same read-out and setting: in the case of `CCCCCCCCCCCCCCCCCCOS(=O)(=O)O` it was 48.6 µM (active); in that of `Nc1ccc(N)c2c1C(=O)c1ccccc1C2=O`, 24.3 µM (active); in that of `COc1cc2nc(N3CCN(C(=O)C4COc5ccccc5O4)CC3)nc(N)c2cc1OC` (configuration not stated), 29.8 µM (active). On the same count and under the same terms, in the case of `Nc1ncn([C@H]2C[C@H](O)[C@@H](CO)O2)c(=O)n1` it was “inactive”. With `CCC(C)(C)CC`, the Potency entry is “inactive”.

As to `COc1cc(Cl)ccc1Oc1ccc(Cl)cc1Cl`, the Potency is 52.9 µM (active).

Take `COc1ccc(-c2nc3ccc(C4=NNC(=O)CC4C)cc3[nH]2)cc1` (configuration not stated): the Potency is 23.7 µM (active). Regarding `C=C1C(=C/C=C2\CCC[C@]3(C)[C@@H]([C@H](C)/C=C/[C@@H](O)C4CC4)CC[C@@H]23)C[C@@H](O)C[C@@H]1O`, the Potency was 26.6 µM (active). Still for that read-out and setting: in the case of `CC[N+](C)(CC)CCOC(=O)C(O)(c1ccccc1)C1CCCCC1` (configuration not stated) it was “inactive”; in that of `CCOC(=O)NCCOc1ccc(Oc2ccccc2)cc1`, “inactive”.

Consider `O=[N+]([O-])c1ccc(NCCO)c(OCCO)c1`, for which the Potency entry is “inactive”. Regarding `CC(C)OC(=O)C(C)N(C(=O)c1ccccc1)c1ccc(F)c(Cl)c1` (configuration not stated), the Potency was 61.1 µM (active). Same read-out and setting: in the case of `Clc1ccc(Cn2c(CN3CCCC3)nc3ccccc32)cc1` it was 11.4 µM (active); in that of `O=C(O)c1ccc(-n2nc(-c3ccccc3O)nc2-c2ccccc2O)cc1`, 29.8 µM (active); in that of `S=C([S-])NCCNC(=S)[S-].[Mn+2]`, “inactive”. The same measure, in the same setting: in the case of `O=C(Nc1ccc(S(=O)(=O)N2CCOCC2)cc1)c1cc(Cl)ccc1NS(=O)(=O)c1ccc(Cl)s1` it was 18.8 µM (active).

The subject of another experiment is thyroid hormone receptor (rat, GH3 cells). Description: qHTS assay to identify small molecule agonists of the thyroid receptor (TR) signaling pathway (AID 743066). The note with it: GH3.TRE-Luc cells, TR agonist luciferase, 24 h; series mostly up to 83.9 µM.
Take `CC(C)=CCC/C(C)=C/CC/C(C)=C/CO`: the Potency result was “inactive”.

In the case of `O=C(Cl)c1cc(C(=O)Cl)cc(C(=O)Cl)c1`, the Potency result was “inactive”.

Take `O=C1CCCCCCCCCCCC(=O)OCCO1`: the Potency entry was “inactive”. The same measure, in the same setting: in the case of `CN(Cc1ccc(C(C)(C)C)cc1)Cc1cccc2ccccc12` it was “inactive”. The same measure, in the same setting: in the case of `Cc1cccc(C)c1NC(=O)CN(CC(=O)O)CC(=O)O` it was “inactive”; in that of `O=[N+]([O-])c1cccc(S(=O)(=O)O)c1`, “inactive”. Take `CCCCCCCC/C=C\CCCCCCCC(=O)OCC`: the Potency result was “inactive”. Still for that read-out and setting: in the case of `OC(C#CCN1CCCC1)(c1ccccc1)c1ccccc1` it was “inactive”; in that of `CCCCCCCCCCCCCCCCOS(=O)(=O)O`, “inactive”. For `O=S(c1cc(Cl)cc(Cl)c1O)c1cc(Cl)cc(Cl)c1O`, the Potency entry is “inactive”. In the case of `C=CC(=O)OCCOCCOC(=O)C=C`, the Potency entry is “inactive”. With `CC(C)C[C@H]1C(=O)N2CCC[C@H]2[C@]2(O)O[C@](NC(=O)[C@@H]3C=C4c5cccc6[nH]c(Br)c(c56)C[C@H]4N(C)C3)(C(C)C)C(=O)N12`, the Potency entry is “inactive”. On the same count and under the same terms, in the case of `Cc1oc(-c2ccccc2)nc1CCOc1cccc2c1ccn2CCC(=O)O` it was “inactive”; in that of `C1CCCNCCC1`, “inactive”. As to `CCCCCCCCCCCCCCCCCCOS(=O)(=O)O`, the Potency entry was “inactive”. Regarding `Nc1ccc(N)c2c1C(=O)c1ccccc1C2=O`, the Potency entry is “inactive”. On the same count and under the same terms, in the case of `COc1cc2nc(N3CCN(C(=O)C4COc5ccccc5O4)CC3)nc(N)c2cc1OC` (configuration not stated) it was “inactive”.

Take `OC(CN1CCC(Cc2ccc(F)cc2)CC1)c1ccc(Cl)cc1` (configuration not stated): the Potency entry is “inactive”. Regarding `Nc1ncn([C@H]2C[C@H](O)[C@@H](CO)O2)c(=O)n1`, the Potency was 3.35 µM (active). For `CCC(C)(C)CC`, the Potency result is “inactive”.

Take `COc1cc(Cl)ccc1Oc1ccc(Cl)cc1Cl`: the Potency result was “inactive”.

Take `COc1ccc(-c2nc3ccc(C4=NNC(=O)CC4C)cc3[nH]2)cc1` (configuration not stated): the Potency entry is “inactive”. Still for that read-out and setting: in the case of `COc1cc2c(cc1OC)C(C(C(=O)N(CCc1ccc(OC)c(OC)c1OC)CCc1ccc(OC)c(OC)c1OC)c1ccccc1)=NCC2` (configuration not stated) it was “inactive”. On to `O=C(CS)Nc1ccccc1`, for which the Potency entry is “inactive”. Still for that read-out and setting: in the case of `CC[N+](C)(CC)CCOC(=O)C(O)(c1ccccc1)C1CCCCC1` (configuration not stated) it was “inactive”. On the same count and under the same terms, in the case of `CCOC(=O)NCCOc1ccc(Oc2ccccc2)cc1` it was “inactive”. For the molecule `O=[N+]([O-])c1ccc(NCCO)c(OCCO)c1`, the Potency entry was “inactive”. On the same count and under the same terms, in the case of `CC(C)OC(=O)C(C)N(C(=O)c1ccccc1)c1ccc(F)c(Cl)c1` (configuration not stated) it was “inactive”; in that of `Clc1ccc(Cn2c(CN3CCCC3)nc3ccccc32)cc1`, “inactive”; in that of `S=C([S-])NCCNC(=S)[S-].[Mn+2]`, “inactive”. The same measure, in the same setting: in the case of `Cc1cccc(Nc2ccccc2)c1` it was “inactive”.

The next experiment has as its target Estrogen receptor (Homo sapiens) (UniProt P03372). As to the kind of experiment: qHTS assay to identify small molecule antagonists of the estrogen receptor alpha (ER-alpha) signaling pathway (AID 743069; active means well fitted curve in the direction sought with a large enough effect in the signal ratio in the repeat runs, not every such curve was filed as active; inconclusive means weak or mixed curves, or effect the other way; inactive means no such curve, though single readings can be large or run the other way; the % refers to the signal ratio). The note with it: HEK293 ER-alpha-UAS-bla, beta-lactamase ratio, antagonist mode; series mostly up to 69.4 µM. The method in brief:
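Estradiol-stimulated ER-alpha-UAS-bla HEK293 cells, 18 hr compound exposure at 37C. LiveBLAzer B/G substrate, 2 hr RT, fluorescence read.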
Take `O=C(Cl)c1cc(C(=O)Cl)cc(C(=O)Cl)c1`: the Potency entry was “inactive”.

In the case of `O=C1CCCCCCCCCCCC(=O)OCCO1`, the Potency entry is “inactive”.

Take `CN(Cc1ccc(C(C)(C)C)cc1)Cc1cccc2ccccc12`: the Potency entry was “inactive”. As to `CCCCCCCCCCCCCCCCOS(=O)(=O)O`, the Potency result was “inactive”. Still for that read-out and setting: in the case of `C=CC(=O)OCCOCCOC(=O)C=C` it was 61.9 µM [inconclusive] (active); in that of `Cc1cccc(C)c1OCC(=O)N[C@@H](Cc1ccccc1)[C@@H](O)C[C@H](Cc1ccccc1)NC(=O)[C@H](C(C)C)N1CCCNC1=O`, 21.3 µM [inconclusive] (active). For the molecule `C[N+]1(CC2COC(c3ccccc3)(C3CCCCC3)O2)CCCCC1` (configuration not stated), the Potency result is “inactive”. The same measure, in the same setting: in the case of `O=C(CS)Nc1ccccc1` it was 15.1 µM [inconclusive] (active). Same read-out and setting: in the case of `C=C1C(=C/C=C2\CCC[C@]3(C)[C@@H]([C@H](C)/C=C/[C@@H](O)C4CC4)CC[C@@H]23)C[C@@H](O)C[C@@H]1O` it was 21.3 µM [inconclusive] (active); in that of `CC[N+](C)(CC)CCOC(=O)C(O)(c1ccccc1)C1CCCCC1` (configuration not stated), “inactive”. Still for that read-out and setting: in the case of `CCOC(=O)NCCOc1ccc(Oc2ccccc2)cc1` it was 38.9 µM [inhibitor] (active). In the case of `CCCCC1=NC2(CCCC2)C(=O)N1Cc1ccc(-c2ccccc2-c2nn[nH]n2)cc1`, the Potency result is “inactive”. For the molecule `O=C(O)c1ccc(-n2nc(-c3ccccc3O)nc2-c2ccccc2O)cc1`, the Potency was 16.9 µM [inconclusive] (active).
